The values below come from the antibiotic and cytotoxicity screens of Wong et al. (2023).

The structures appear in SMILES notation. The whole screen tested about 39,000 compounds, of which about 3,300 (8.5%) were called active. What follows is part of a selection rich in actives, with near analogues and random picks from the rest.

The experiment relates to HepG2. Kind of experiment: cytotoxicity call (relative viability < 0.9). The conditions noted are these: 10 µM.
Regarding `CNC(=O)Nc1ccc(S(N)(=O)=O)cc1`, the cytotoxicity call is “inactive”.

With `O=C1O[C@H](c2ccccc2)[C@H](c2ccccc2)N2[C@H]1[C@@H](C(=O)O)[C@]1(C(=O)Nc3ccc(C#CC4=CCCCC4)cc31)[C@H]2c1ccccc1OCCO`, the cytotoxicity call was “active”. The same measure for `Cc1ccc(S(=O)(=O)Nc2ccc3c(c2)C(=O)N([C@H](C)CO)C[C@H](C)[C@@H](CN(C)S(=O)(=O)c2ccc(C)cc2)OCCCC[C@@H](C)O3)cc1`: “inactive”; for `C[C@H](CO)N1C[C@H](C)[C@H](CN(C)C(=O)Nc2ccc(F)cc2)Oc2ccc(NC(=O)CCCCCC(=O)Nc3ccccc3N)cc2CC1=O`: “inactive”; for `C[C@H](CO)N1C[C@H](C)[C@H](CN(C)S(C)(=O)=O)Oc2ccc(NS(=O)(=O)c3ccc(Cl)cc3)cc2C1=O`: “inactive”. With `CC(C)C[C@@H]1NC(=O)[C@@H]2C[C@H](C(=O)NCCCCCCN(C)C)[C@H](c3cccc(OCCO)c3)N2C1=O` the entry was “inactive”; with `N#Cc1c(-c2ccccc2)no[n+]1[O-]`, “inactive”; with `COC(=O)[C@@H]1CC(=O)N(C(C)C)C1`, “inactive”. The same measure for `C[C@@H]1CN([C@H](C)CO)C(=O)c2cc(NC(=O)Cn3cnnn3)ccc2O[C@@H]1CN(C)Cc1ccc(C(=O)O)cc1`: “inactive”; for `C[C@H](CO)N1C[C@H](C)[C@H](CN(C)Cc2ccc(-c3ccccc3)cc2)Oc2c(NC(=O)Nc3ccc(F)cc3)cccc2C1=O`: “inactive”. As to `C[C@@H]1CN([C@@H](C)CO)C(=O)Cc2cc(NC(=O)Nc3ccc(F)cc3)ccc2O[C@@H]1CN(C)Cc1ccc(C(=O)Nc2ccccc2N)cc1`, the cytotoxicity call is “active”.

Regarding `C[C@@H]1CN([C@H](C)CO)C(=O)c2cc(NC(=O)Cn3cnnn3)ccc2O[C@@H]1CN(C)C(=O)Nc1ccccc1`, the cytotoxicity call was “inactive”. The same measure for `COc1ccc2c3c(n(c2c1)C)[C@H](CO)N(C[C@]13CCN(CC1)C(=O)c1ccccc1F)C(=O)Nc1ccccc1F`: “inactive”; for `CC(C)NC(=O)N[C@H]1C=C[C@H](CC(=O)NCCCN(C)C)O[C@H]1CO`: “inactive”; for `Cc1noc(C)c1S(=O)(=O)Nc1cccc2c1O[C@H](CN(C)Cc1ccc(-c3ccccc3)cc1)[C@H](C)CN([C@@H](C)CO)C2=O`: “inactive”.

Consider `C[C@H](CO)N1C[C@H](C)[C@@H](CN(C)S(=O)(=O)c2cccs2)Oc2ccc(NC(=O)CCCN(C)C)cc2C1=O`, for which the cytotoxicity call was “inactive”. The same measure for `COc1ccc(NC(=O)Nc2ccc3c(c2)C(=O)N([C@H](C)CO)C[C@H](C)[C@H](CN(C)C(=O)Cc2ccccc2)OCCCC[C@@H](C)O3)cc1`: “inactive”; for `C[C@H]1CN([C@@H](C)CO)C(=O)c2cc(NC(=O)NC3CCCCC3)ccc2O[C@H]1CN(C)Cc1ccc(-c2ccccc2)cc1`: “inactive”. For `CO[C@@H]1CN(C)C(=O)c2ccc(NC(=O)Nc3ccccc3F)cc2OC[C@@H](C)N(Cc2ccccc2F)C[C@H]1C`, the cytotoxicity call is “inactive”. The same measure for `C[C@H](CO)N1C[C@H](C)[C@@H](CN(C)Cc2ccc(Cl)c(Cl)c2)Oc2ccc(NC(=O)CCCCCC(=O)Nc3ccccc3N)cc2CC1=O`: “inactive”; for `C[C@@H]1CN([C@@H](C)CO)C(=O)c2cccc(NS(=O)(=O)c3ccc(Cl)cc3)c2O[C@@H]1CN(C)Cc1ccc(C(=O)Nc2ccccc2N)cc1`: “active”; for `Cc1noc(C)c1NC(=O)Nc1ccc2c(c1)CC(=O)N([C@@H](C)CO)C[C@@H](C)[C@H](CN(C)C(=O)Nc1ccc(C(F)(F)F)cc1)O2`: “inactive”.

Take `COC1=C2C[C@H](C)C[C@H](OC)[C@@H](O)[C@H](C)/C=C(\C)[C@H](OC(N)=O)[C@H](OC)/C=C/C=C(\C)C(=O)NC(=CC1=O)C2=O`: the cytotoxicity call was “active”.

For the compound `C[C@H]1CC/C=C\[C@H]2O[C@@]34C=CCN(CCN5CCOCC5)C(=O)[C@H]3N(CCO)C(=O)[C@@H]4[C@@H]2C(=O)O1`, the cytotoxicity call is “inactive”. The same measure for `CN1CCN(C(=O)C[C@H]2CC[C@@H]3[C@H](COC[C@H](O)CN3C(=O)C3CCOCC3)O2)CC1`: “inactive”; for `Cc1noc(C)c1NC(=O)Nc1ccc2c(c1)C(=O)N([C@@H](C)CO)C[C@@H](C)[C@H](CN(C)S(C)(=O)=O)O2`: “inactive”. For the compound `C[C@@H]1CN([C@H](C)CO)C(=O)c2cc(NS(=O)(=O)c3ccc(Cl)cc3)ccc2O[C@@H](C)CCCCO[C@@H]1CN(C)C(=O)Cc1ccccc1`, the cytotoxicity call was “active”. The same measure for `O=C(CS(=O)(=O)c1cccc2nsnc12)N1CC(=O)N(CCc2ccccc2)C(=O)C1`: “inactive”; for `C[C@@H]1CCCCO[C@H](CN(C)C(=O)C2CCCCC2)[C@H](C)CN([C@@H](C)CO)C(=O)c2cc(NS(=O)(=O)c3cccs3)ccc2O1`: “inactive”; for `C[C@@H]1CN([C@@H](C)CO)C(=O)Cc2cc(NC(=O)Nc3ccc(C(F)(F)F)cc3)ccc2O[C@H]1CN(C)Cc1ccc2c(c1)OCO2`: “active”. On to `C[C@H](CO)N1C[C@H](C)[C@@H](CN(C)CC2CCCCC2)OCCCC[C@H](C)Oc2ccc(NC(=O)C3CCCCC3)cc2C1=O`, for which the cytotoxicity call was “inactive”.

Turning to `C[C@H]1CN([C@@H](C)CO)C(=O)c2cc(C#CCN(C)C)cnc2O[C@H]1CN(C)S(=O)(=O)c1ccccc1`, the cytotoxicity call was “inactive”.

As to `C[C@H](CO)N1C[C@H](C)[C@H](CN(C)Cc2ccc(-c3ccccc3)cc2)Oc2ccc(NC(=O)CCC(F)(F)F)cc2C1=O`, the cytotoxicity call is “active”. On to `C[C@H]1CCCCO[C@@H](CN(C)C(=O)Nc2cccc3ccccc23)[C@@H](C)CN([C@@H](C)CO)C(=O)c2cc(NC(=O)c3ccncc3)ccc2O1`, for which the cytotoxicity call was “inactive”.

Take `CCc1c(C(=O)OC)nnn1-c1nonc1N`: the cytotoxicity call was “inactive”. The same measure for `C[C@H](CO)N1C[C@H](C)[C@H](CN(C)Cc2ccc(Oc3ccccc3)cc2)Oc2c(NC(=O)Nc3cccc4ccccc34)cccc2C1=O`: “inactive”; for `Cc1ccc(S(=O)(=O)Nc2ccc3c(c2)C(=O)N([C@@H](C)CO)C[C@H](C)[C@@H](CN(C)C(=O)C2CCCCC2)OCCCC[C@@H](C)O3)cc1`: “active”.

`COc1ccc(NC(=O)Nc2ccc3c(c2)CC(=O)N([C@@H](C)CO)C[C@@H](C)[C@@H](CN(C)Cc2ccc(Cl)c(Cl)c2)O3)cc1`: the cytotoxicity call is “active”. The same measure for `O=C(N[C@@H](c1ccccc1)c1ccc2ccccc2n1)C1CCN(Cc2ccc(Oc3ccccc3)cc2)CC1`: “inactive”; for `C[C@@H]1CN([C@H](C)CO)C(=O)Cc2cc(NC(=O)Nc3ccc(C(F)(F)F)cc3)ccc2O[C@@H]1CN(C)C(=O)Nc1ccc(F)cc1`: “active”; for `C[C@@H]1CCCCO[C@@H](CN(C)S(=O)(=O)c2cccs2)[C@@H](C)CN([C@@H](C)CO)C(=O)c2cc(NC(=O)Nc3ccc(C(F)(F)F)cc3)ccc2O1`: “inactive”. The same measure for `Cc1ccc(S(=O)(=O)N(C)C[C@H]2Oc3cc(C#Cc4ccccc4)ccc3S(=O)(=O)N([C@@H](C)CO)C[C@@H]2C)cc1`: “inactive”; for `CN(C)Cc1cn(CC[C@H]2CC[C@H](NS(=O)(=O)c3ccccc3)[C@H](CO)O2)nn1`: “inactive”. The same measure for `C[C@H](CO)N1C[C@H](C)[C@H](CN(C)S(=O)(=O)c2ccccc2)Oc2ccc(NC(=O)Nc3cccc4ccccc34)cc2C1=O`: “inactive”; for `COc1ccc(S(=O)(=O)Nc2ccc3c(c2)C(=O)N([C@@H](C)CO)C[C@H](C)[C@@H](CN(C)C(=O)Nc2cccc4ccccc24)OCCCC[C@@H](C)O3)cc1`: “inactive”.

For the compound `Cc1cccc(CN2CCN(C(c3ccccc3)c3ccc(Cl)cc3)CC2)c1.Cl.Cl` (centres undefined), the cytotoxicity call was “inactive”. The same measure for `COc1ccccc1N1CCN(CC(O)COc2cccc3ccccc23)CC1` (centres undefined): “active”; for `C[C@H](CO)N1C[C@H](C)[C@H](CN(C)S(=O)(=O)c2ccc(F)cc2)Oc2ccc(NC(=O)C3CC3)cc2CC1=O`: “inactive”; for `C[C@H](CO)N1C[C@H](C)[C@@H](CN(C)Cc2ccc(Oc3ccccc3)cc2)Oc2c(NS(=O)(=O)c3ccc(F)cc3)cccc2C1=O`: “inactive”.
